# Reference: article PMC4242493, “Sequence specificity incompletely defines the genome-wide occupancy of Myc”
# In all, about 33,000 sequences were measured (“normalized occupancy”: median about 0.075, highest 2% from about 0.095 on). The full list was thinned out, with the highest values kept by preference.
# Biological target: MaxL homodimer (Homo sapiens, UniProt P61244 1-160)
# Assay: universal protein-binding microarray (PBM); PBS-based mixture, 10 nM His-tagged protein dimer, 2% milk, 200 ng/uL BSA, 50 ng/uL salmon testes DNA, 0.02% TX-100; detection with Alexa 488 anti-His antibody;; high values mean tight binding
# Settings: protein: recombinant; tags: C-terminal His-tag (pET21a); chain copies: 2; dsDNA, one strand shown
# How it was run: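 Arrays of the 'all 10-mer' universal design (Agilent 4 x 44 K) were exposed to 10 nM His-tagged protein dimer, stained with 10 ng/μL fluorophore-conjugated anti-His antibody and read on a GenePix 4400A to give a fluorescence intensity for each 8-mer. Binding occupancy is each intensity divided by the highest-ranked intensity.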
# MaxL homodimer, sequence (P61244 whole entry): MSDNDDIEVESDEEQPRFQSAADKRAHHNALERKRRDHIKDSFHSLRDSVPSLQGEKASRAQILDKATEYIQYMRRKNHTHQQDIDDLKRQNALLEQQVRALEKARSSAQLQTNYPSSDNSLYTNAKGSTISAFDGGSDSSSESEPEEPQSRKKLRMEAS
row,Sequence,binding signal [normalized occupancy]
1,ACCGTGCA,0.0786
2,AACGTTGT,0.0817
3,CTGCACGC,0.0997
4,GAATGCGC,0.075
5,AAACAAAG,0.0763
6,CATGCTGC,0.122
7,TTAGTAAA,0.0726
8,AGGTGCAT,0.0863
9,TTCATAAA,0.0768
10,GTCATCGA,0.0798
11,AGTGGTCA,0.0751
12,AGTCAGCG,0.0777
13,CTCGTTTC,0.0748
14,ACGCGCTG,0.077
15,CCACACGC,0.0953
16,ATCCACGA,0.0905
17,AGCGTGTA,0.0952
18,ATGTGGAG,0.0861
19,AAAAACCA,0.0806
20,AGCTGAAA,0.0723
21,CCTCGTTA,0.0752
22,AGTGATGG,0.0766

row,Sequence,binding signal [normalized occupancy]
1,GGCATACA,0.0776
2,ACATGACA,0.089
3,ATACAAGG,0.0755
4,ACATGGTC,0.104
5,CCACGAAG,0.0767
6,GATCATGA,0.0863
7,CTACACGA,0.0821
8,GTTCGTAA,0.0774
9,AGACGTGA,0.0821
10,AACGCGCA,0.078
11,GCATGTAA,0.0836
12,AATTATCG,0.0772
13,TACATGAA,0.0793
14,CGAAGGTA,0.0721
15,ACATGTCC,0.0918
16,AGCGTGGG,0.113
17,CACCATGC,0.108
18,ATGTGATG,0.0968
19,ACGCCACT,0.0784
20,CTTATGGC,0.0778
21,CTTGATGA,0.0755
22,CCACCTGA,0.099

row,Sequence,binding signal [normalized occupancy]
1,AAGGTGGA,0.0747
2,CATGCTAG,0.106
3,ATGCTTTC,0.0842
4,ACACGCGC,0.112
5,CCGAATGA,0.0745
6,ACATGCCG,0.103
7,AGGGTGGA,0.074
8,AAGAGCAC,0.0774
9,ACCTTCAA,0.0719
10,CATGCAGG,0.097
11,GATGCCCC,0.0764
12,CAACACGC,0.0995
13,ATAGCTTC,0.074
14,CCCCCACG,0.0958
15,ACACGCCT,0.0971
16,CTTTCCAA,0.0733
17,GCCAACCC,0.08
18,AATGAGGA,0.0838
19,CATGCTGG,0.125
20,AAAACGTA,0.0744
21,AATGTGCG,0.0957
22,AACATGGA,0.0836

row,Sequence,binding signal [normalized occupancy]
1,CCGCGTAA,0.0729
2,GGTCAGGA,0.0732
3,CACATTTA,0.0961
4,CGAGCAGA,0.0731
5,AGGCGTTA,0.0751
6,CCAATTCG,0.0738
7,GCGACAGA,0.0794
8,ACATGTCG,0.1
9,CACAGCAA,0.0762
10,GATGCTCC,0.0753
11,GACGCATC,0.077
12,AGATGCGG,0.0753
13,CAGGTGGA,0.0861
14,CATCTGTC,0.0856
15,CAAATGAC,0.0825
16,ACACGCTC,0.0924
17,CGCGTTTC,0.0778
18,ACGGGTGA,0.0801
19,CGTGCGCA,0.0967
20,CGTGCGTA,0.0916
21,CATTTTAC,0.0853
22,ATTTGAGA,0.0896

row,Sequence,binding signal [normalized occupancy]
1,AACACGAA,0.0741
2,CGGTGGAA,0.0725
3,GGCGTCGA,0.0725
4,GATCACGC,0.0977
5,AAACCCAA,0.0746
6,ATGACGTG,0.0885
7,CATGTGTC,0.125
8,ACTCGTGC,0.0933
9,AATGGGAA,0.0775
10,ACATGTTC,0.0965
11,CCATAGGA,0.0736
12,ATCCCCCC,0.0808
13,GAGATCCC,0.0743
14,CACCCACC,0.0828
15,GATGACCA,0.0763
16,TAGGACTA,0.0732
17,GACGGCGA,0.0752
18,CTGACACC,0.0794
19,CTCGCGTA,0.0788
20,CTTGCACA,0.0801
21,CCTGCGCA,0.0738
22,AACATGAA,0.0878
